We go through 22 molecules from the supplement of paper PMC9135407.

Structures can show the parent of a compound that is named as a salt. Unmarked numbers belong to inactive results.

This experiment has as its system primary human hepatic stellate cells (donor 1). Description: COL1A1 mRNA fold change vs DMSO (normalised to PSMB2); higher = more COL1A1 expression, active = hit call of the paper. The following applies: 48 h. How it is done:
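Secondary qRT-PCR screen in primary human HSCs (donor 1), 384-well plates, with compounds dispensed in quadruplicate and incubated for 48 h. Cells-to-CT lysates were used for multiplexed TaqMan qPCR of ACTA2 or COL1A1 with PSMB2 as reference. Fold changes versus DMSO come from a linear model (Ct_gene ~ Ct_PSMB2 + plate + chemical). A hit is defined as COL1A1 and ACTA2 FC <0.5 (FDR <0.05) with PSMB2 between 0.2 and 2.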
Turning to `COc1ccc2c(c[n+](C)c3c4cc5c(cc4ccc23)OCO5)c1OC` (6.66667 µM), the “COL1A1 mRNA fold change” value was 0.204.

`O=C1/C(=C/c2ccccc2)C[C@@]2(O)[C@H]3Cc4ccc(O)c5c4[C@@]2(CCN3CC2CC2)[C@H]1O5` [BNTX maleate] (33.3333 µM): the “COL1A1 mRNA fold change” value is 0.233.

In the case of `O=c1[nH]c2ccccc2n1C1CCN(CCCC(c2ccc(F)cc2)c2ccc(F)cc2)CC1` [Pimozide] (33.3333 µM), the “COL1A1 mRNA fold change” value was 0.027.

Take `CN1[C@@H]2CC[C@H]1C[C@@H](OC(c1ccc(F)cc1)c1ccc(F)cc1)C2` [3 α-Bis-(4-fluorophenyl) methoxytropane hydrochloride] (33.3333 µM): the “COL1A1 mRNA fold change” value was 1.54.

Consider `CC1=C(CC/C(C)=C/CCC2=CC[C@H](C3=CC(=O)O[C@H]3O)O[C@H]2O)C(C)(C)CCC1` [Manoalide] (40 µM), for which the “COL1A1 mRNA fold change” value was 0.236 (active).

As for `CN[C@@H]1C[C@H]2O[C@@](C)([C@@H]1OC)n1c3ccccc3c3c4c(c5c6ccccc6n2c5c31)C(=O)NC4` [staurosporine] (35.6667 µM), the “COL1A1 mRNA fold change” value is 0.11.

On to `C[C@@H]1O[C@@H](O[C@H]2C[C@@H](O)[C@]3(CO)[C@H]4[C@H](O)C[C@]5(C)[C@@H](C6=CC(=O)OC6)CC[C@]5(O)[C@@H]4CC[C@]3(O)C2)[C@H](O)[C@H](O)[C@H]1O` [Ouabain] (33.3333 µM), for which the “COL1A1 mRNA fold change” value was 0.0962 (active).

As to `CC[C@H]1CN2CCc3cc(OC)c(OC)cc3[C@@H]2C[C@@H]1C[C@H]1NCCc2cc(OC)c(OC)cc21` [Emetine] (12.0333 µM), the “COL1A1 mRNA fold change” value is 0.216 (active).

In the case of `CC1=C(O)C(=O)C=C2C1=CC=C1[C@@]2(C)CC[C@@]2(C)[C@@H]3C[C@](C)(C(=O)O)CC[C@]3(C)CC[C@]12C` [Celastrol] (3.33333 µM), the “COL1A1 mRNA fold change” value is 1.09.

On to `C[C@]12CC[C@H](O)C[C@H]1CC[C@@H]1[C@@H]2CC[C@]2(C)[C@@H](C3=CC(=O)OC3)CC[C@]12O` [Digitoxigenin] (33.3333 µM), for which the “COL1A1 mRNA fold change” value is 0.099 (active).

Take `CO[C@H]1CC[C@@H](O[C@H]2C[C@H]([C@]3(C)CC[C@]4(C[C@H](O)[C@@H](C)[C@@H]([C@@H](C)/C=C(\C)C(=O)[C@H](C)C[C@H](C)C(=O)O)O4)O3)O[C@]3(O[C@@H]([C@H]4O[C@@](O)(CO)[C@H](C)C[C@@H]4C)C[C@@H]3C)[C@@H]2C)O[C@@H]1C` [Nanchangmycin] (11.1 µM): the “COL1A1 mRNA fold change” value was 0.223 (active).

As for `Fc1cc(F)c2c(c1)[C@H]1C=CC[C@H]1C(c1cccnc1)N2` (some centres not stated) [Golgicide A] (33.3333 µM), the “COL1A1 mRNA fold change” value was 0.111 (active).

As for `O=C1C2CCN(CC2)C1(CO)CO` (90 µM), the “COL1A1 mRNA fold change” value was 1.07.

Turning to `CC1=NCCc2c1[nH]c1cc(O)ccc21` [Harmalol hydrochloride dihydrate] (24.4333 µM), the “COL1A1 mRNA fold change” value is 1.24.

`C[C@H](N)Cn1ccc2cc(F)c(Cl)cc21` [Ro 60-0175 fumarate] (33.3333 µM): the “COL1A1 mRNA fold change” value was 2.21.

Consider `COc1ccc2[nH]cc(C3=CCNCC3)c2c1` (33.3333 µM), for which the “COL1A1 mRNA fold change” value is 2.45.

Regarding `CN(C(=O)Cc1ccc(Cl)c(Cl)c1)[C@H](CN1CCCC1)c1ccccc1` [ICI-199,441 hydrochloride] (33.3333 µM), the “COL1A1 mRNA fold change” value was 0.743.

In the case of `CC(C(=O)OC1CC2CCC(C1)N2C)c1ccc(Br)cc1` (configuration not stated) [PG-9 maleate] (33.3333 µM), the “COL1A1 mRNA fold change” value was 0.598.

As to `CCN1CCN(C(=O)Cc2ccc(Nc3ncc(F)c(Nc4ccc(C(=O)Nc5ccccc5Cl)cc4)n3)cc2)CC1` [Aurora A Inhibitor I] (33.3333 µM), the “COL1A1 mRNA fold change” value was 0.0414.

On to `CCCCCCCCCCCCCC(=O)O[C@@H]1[C@@H](C)[C@@]2(O)[C@@H](C=C(CO)C[C@]3(O)C(=O)C(C)=C[C@@H]23)[C@@H]2C(C)(C)[C@]12OC(C)=O` [Phorbol 12-myristate 13-acetate] (27.0333 µM), for which the “COL1A1 mRNA fold change” value was 0.71.

On to `O=[N+]([O-])/C=C/c1ccc2c(c1)OCO2` (3.7 µM), for which the “COL1A1 mRNA fold change” value was 0.638.

As to `CCN(CC)CCO[C@H]1CC[C@@]2(C)C(=CC[C@@H]3[C@@H]2CC[C@]2(C)C(=O)CC[C@@H]32)C1` (33.3333 µM), the “COL1A1 mRNA fold change” value was 0.921.
